Assay results reported in PubChem BioAssay AID2113 (National Center for Advancing Translational Sciences (NCATS), 2009).
Inconclusive results are not listed. Where a call stands in place of a potency, no number is given. Active and inactive are the calls of the source. The call rests on the fitted dose curve; in most records, active means well fitted curve in either direction with a large enough effect; inconclusive means small, poorly fitted or top-dose-only effect; inactive means no such curve, though single readings can be large or run the other way.

Target: Lysosomal alpha-glucosidase (Homo sapiens) (UniProt P10253)
Experiment: Confirmation of Inhibitors and Activators of Human alpha-Glucosidase From Spleen Homogenate
Settings: alpha-glucosidase enzyme activity; series mostly up to 60.5 µM
Procedure, shortened: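 Compounds titrated against spleen-homogenate alpha-glucosidase, pH 5.0, 1 mM 4-MU-glucoside substrate, 37 C for 40 min. Fluorescence after pH 10 stop, normalised to no-enzyme and enzyme controls; Hill-equation AC50.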

O=C1Cc2cc(S(=O)(=O)N3CCNCC3)ccc2N1
Potency: inactive

Cc1nnc(SCC(=O)Nc2ccc3c(c2)COC3=O)n1-c1ccccc1
Potency: inactive

N#Cc1c(-c2cccs2)cc(-c2cccnc2)nc1N
Potency: inactive
